Results from PubChem BioAssay (NCATS).
Records with an inconclusive call do not appear. Entries that show only a call come without a potency. Activity calls are given as the source filed them. Unless noted, calls come from the whole dose curve; as a rule, active = well fitted curve in the direction sought with a large enough effect; inconclusive = small, poorly fitted or top-dose-only effect, or another doubt; inactive = no such curve, though single readings can be large; an effect the other way counts as inactive or inconclusive.

Legend:
[1] = biological target: Glucocorticoid receptor (Homo sapiens) (UniProt P04150); test: GR-GFP Redistribution (AID 450;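 active = compounds whose dose series gives a full or clear partial fitted curve of increased nuclear translocation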; note: potency is the fitted concentration of half-maximal effect); details: U2OS GR-GFP nuclear translocation, laser cytometry, 2 h
[2] = biological target: Glucocorticoid receptor (Homo sapiens) (UniProt P04150); test: GR-EFC Redistribution (AID 451; calls by dose curve; note: potency is the fitted concentration of half-maximal effect); details: CHO-K1 GR-EFC translocation, beta-gal luminescence, 2 h
How it was run: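 Translocation of GR-ED fusion to nuclear EA restores b-gal, read by luminescence after 1 h room-temperature detection. Engineered CHO-K1 biosensor cells, 1,000/well, exposed 2 h at 37 C to titrations up to 46 uM final.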

[3] = biological target: Mitogen-activated protein kinase 10 (Mus musculus) (UniProt Q61831); test: JNK3 AlphaScreen Assay (AID 530; active = well fitted curve in either direction with a large enough effect, not every such curve was filed as active;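 note: kinase came from lysate of stimulated human HepG2 cells; signal reports phosphorylation of biotinylated GST-cJun 1-79 at Ser73 with 10 µM ATP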); details: JNK3 lysate, c-Jun phosphorylation; series mostly up to 25.6 µM
How it was run: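 Room-temperature AlphaScreen kinase assay; pre-activated HepG2 lysate as JNK3 source, biotin-GST-cJun(1-79) substrate, 10 uM ATP, compound 15 min preincubation.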

[4] = qHTS Assay for Lipid Storage Modulators (AID 1519; calls by dose curve; note: potency is the fitted concentration of half-maximal effect); details: Drosophila S3 cells, BODIPY lipid droplet/cell ratio, laser cytometry, cells loaded with oleic acid
How it was run: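 Cells seeded at 5,000 per well were treated with compounds over a concentration series and loaded with oleic acid (400 uM, as added). Lipid droplet fluorescence (488 nm excitation, 500-530 nm channel) was read by laser-scanning cytometry and normalized to 20 uM Triacsin C.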

[5] = biological target: ATP-dependent 6-phosphofructokinase (Trypanosoma brucei brucei) (UniProt O15648); test: qHTS Assay to Find Inhibitors of T. brucei phosphofructokinase: hit validation (AID 492961);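 note: luminescence reports ADP formed as PFK phosphorylates fructose-6-phosphate with ATP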; details: T. brucei PFK, ADP-Glo luminescence; series mostly up to 24.3 µM
How it was run: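 ADP-Glo luminescence read-out of ADP formed by 1.25 nM PFK from 0.1 mM ATP and 0.5 mM F6P (TEA pH 8.0, 45 min, RT). Compounds titrated; activity normalized to no-enzyme and full-enzyme controls.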

[6] = qHTS profiling for inhibitors of Plasmodium falciparum proliferation (AID 504749); note: nearly all actives have a fitted effect of over 60% in size; note: potency is the fitted concentration of half-maximal effect; details: P. falciparum in erythrocytes, SYBR Green DNA, 72 h
How it was run: (§1)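 Three-day growth assay of blood-stage parasites in erythrocytes (0.3% parasitemia, 2.5% hematocrit) at 37 C, 5% CO2, quantified by SYBR Green DNA staining after overnight detergent lysis.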

[7] = tested on: 3D7; test: as above; details: P. falciparum in erythrocytes, SYBR Green DNA, 72 h; series mostly up to 12.8 µM
How it was run: as §1

[8] = tested on: AS120; test: as above; details: P. falciparum in erythrocytes, SYBR Green DNA, 72 h; series mostly up to 12.8 µM
How it was run: as §1

[9] = tested on: C2A; test: as above; details: P. falciparum in erythrocytes, SYBR Green DNA, 72 h; series mostly up to 12.8 µM
How it was run: as §1

[10] = tested on: CP217; test: as above; details: P. falciparum in erythrocytes, SYBR Green DNA, 72 h; series mostly up to 12.8 µM
How it was run: as §1

[11] = tested on: CP238; test: as above; details: P. falciparum in erythrocytes, SYBR Green DNA, 72 h; series mostly up to 12.8 µM
How it was run: as §1

[12] = tested on: CP252; test: as above; details: P. falciparum in erythrocytes, SYBR Green DNA, 72 h; series mostly up to 12.8 µM
How it was run: as §1

[13] = tested on: CP262; test: as above; details: P. falciparum in erythrocytes, SYBR Green DNA, 72 h; series mostly up to 12.8 µM
How it was run: as §1

[14] = tested on: CP269; test: as above; details: P. falciparum in erythrocytes, SYBR Green DNA, 72 h; series mostly up to 12.8 µM
How it was run: as §1

[15] = tested on: CP297; test: as above; details: P. falciparum in erythrocytes, SYBR Green DNA, 72 h; series mostly up to 12.8 µM
How it was run: as §1

[16] = tested on: ECU; test: as above; details: P. falciparum in erythrocytes, SYBR Green DNA, 72 h; series mostly up to 12.8 µM
How it was run: as §1

[17] = tested on: PAD; test: as above; details: P. falciparum in erythrocytes, SYBR Green DNA, 72 h; series mostly up to 12.8 µM
How it was run: as §1

[18] = tested on: SC27B; test: as above; details: P. falciparum in erythrocytes, SYBR Green DNA, 72 h; series mostly up to 12.8 µM
How it was run: as §1

[19] = biological target: Ubiquitin carboxyl-terminal hydrolase 1 (Homo sapiens) (UniProt O94782); test: Inhibitors of USP1/UAF1: Pilot qHTS (AID 504865); details: purified USP1/UAF1, Ub-rhodamine cleavage fluorescence; series mostly up to 114 µM;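 note: rhodamine fluorescence freed from ubiquitin-rhodamine substrate followed over time; top concentration of the series differs between compounds; nearly all actives have a fitted effect of over 35% in size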
How it was run: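 1nM USP1/UAF1 + cpd, 15 min RT; start w/ Ub-Rho 150nM final; kinetic FL 480/540 nm, 6 reads q60 s. Buffer 50mM HEPES pH 7.8, 0.5mM EDTA, 1mM TCEP, 0.01% Tween-20, 0.1 mg/ml BSA.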

[20] = tested on: CP237; test: qHTS profiling for inhibitors of Plasmodium falciparum proliferation (AID 504749); note: nearly all actives have a fitted effect of over 60% in size; note: potency is the fitted concentration of half-maximal effect; details: P. falciparum in erythrocytes, SYBR Green DNA, 72 h; series mostly up to 12.8 µM
How it was run: as §1

[21] = measured here: cell count channel max response
[22] = measured here: lipid channel max response
[23] = at 12.8 µM (top of the series), parasite line A
[24] = at 12.8 µM (top of the series), parasite line B
[25] = at 28.7 µM (top of the series), parasite line A
[26] = at 28.7 µM (top of the series), parasite line B

ATP-dependent 6-phosphofructokinase (Trypanosoma brucei brucei), sequence (O15648 whole entry, looked up): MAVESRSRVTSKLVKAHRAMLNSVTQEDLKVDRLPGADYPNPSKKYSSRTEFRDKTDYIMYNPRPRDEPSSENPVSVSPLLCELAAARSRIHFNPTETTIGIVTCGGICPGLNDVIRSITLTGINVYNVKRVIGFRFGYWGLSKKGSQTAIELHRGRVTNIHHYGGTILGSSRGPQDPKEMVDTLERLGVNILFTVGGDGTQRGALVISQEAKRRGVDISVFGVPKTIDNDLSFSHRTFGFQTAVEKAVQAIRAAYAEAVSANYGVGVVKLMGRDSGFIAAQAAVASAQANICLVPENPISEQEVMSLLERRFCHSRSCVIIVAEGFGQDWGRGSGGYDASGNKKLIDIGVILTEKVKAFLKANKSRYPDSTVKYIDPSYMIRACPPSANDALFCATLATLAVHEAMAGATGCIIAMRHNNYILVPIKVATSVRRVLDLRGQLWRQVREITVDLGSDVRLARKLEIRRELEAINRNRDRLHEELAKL
Glucocorticoid receptor (Homo sapiens), sequence (P04150 whole entry, looked up, the tested form may be a part): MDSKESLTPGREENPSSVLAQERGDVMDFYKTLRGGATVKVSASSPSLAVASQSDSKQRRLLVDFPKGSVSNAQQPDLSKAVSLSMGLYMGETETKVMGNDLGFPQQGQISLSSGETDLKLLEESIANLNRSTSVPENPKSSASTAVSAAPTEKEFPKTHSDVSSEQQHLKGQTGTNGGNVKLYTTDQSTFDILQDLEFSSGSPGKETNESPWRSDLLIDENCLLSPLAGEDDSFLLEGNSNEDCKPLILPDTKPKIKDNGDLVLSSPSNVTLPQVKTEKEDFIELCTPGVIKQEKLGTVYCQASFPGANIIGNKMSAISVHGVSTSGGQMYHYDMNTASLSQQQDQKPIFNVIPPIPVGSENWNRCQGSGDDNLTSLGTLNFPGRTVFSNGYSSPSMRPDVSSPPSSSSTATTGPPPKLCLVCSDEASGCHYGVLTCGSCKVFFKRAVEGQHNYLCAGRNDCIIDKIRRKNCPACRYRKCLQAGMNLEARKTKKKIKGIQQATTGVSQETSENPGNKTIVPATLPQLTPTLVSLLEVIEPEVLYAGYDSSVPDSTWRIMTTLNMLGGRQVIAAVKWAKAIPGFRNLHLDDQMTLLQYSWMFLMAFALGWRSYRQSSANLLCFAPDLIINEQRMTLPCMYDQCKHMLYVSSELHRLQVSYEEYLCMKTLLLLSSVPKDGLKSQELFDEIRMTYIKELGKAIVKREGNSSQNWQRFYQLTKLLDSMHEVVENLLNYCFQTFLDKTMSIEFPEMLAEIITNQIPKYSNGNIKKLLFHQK
Ubiquitin carboxyl-terminal hydrolase 1 (Homo sapiens), sequence (O94782 whole entry, looked up): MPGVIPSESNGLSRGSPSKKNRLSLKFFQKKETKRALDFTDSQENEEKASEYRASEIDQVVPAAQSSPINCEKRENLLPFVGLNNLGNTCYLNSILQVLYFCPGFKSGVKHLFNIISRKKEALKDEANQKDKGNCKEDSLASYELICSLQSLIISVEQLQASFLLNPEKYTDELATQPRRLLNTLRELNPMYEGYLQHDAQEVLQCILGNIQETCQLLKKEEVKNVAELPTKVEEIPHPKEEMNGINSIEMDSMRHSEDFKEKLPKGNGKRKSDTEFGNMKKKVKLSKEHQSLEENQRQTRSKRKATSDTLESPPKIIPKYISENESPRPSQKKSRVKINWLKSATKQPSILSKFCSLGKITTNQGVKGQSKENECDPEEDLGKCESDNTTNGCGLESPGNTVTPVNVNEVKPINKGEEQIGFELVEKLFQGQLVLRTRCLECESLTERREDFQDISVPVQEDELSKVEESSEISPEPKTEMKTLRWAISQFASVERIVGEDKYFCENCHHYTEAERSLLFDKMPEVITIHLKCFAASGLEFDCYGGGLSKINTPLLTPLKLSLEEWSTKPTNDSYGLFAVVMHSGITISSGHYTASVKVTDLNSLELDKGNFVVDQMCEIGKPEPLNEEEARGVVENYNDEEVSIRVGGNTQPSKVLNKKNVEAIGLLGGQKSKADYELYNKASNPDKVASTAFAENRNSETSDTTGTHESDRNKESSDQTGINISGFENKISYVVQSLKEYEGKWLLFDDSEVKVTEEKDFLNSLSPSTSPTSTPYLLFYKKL

For COc1ccc2c(c1)N(C[C@@H](C)CN(C)C)c1ccccc1S2, the Potency [1] was > 20.6 µM (inactive), the Potency [2] was > 20.6 µM (inactive) and the Potency [3] was “inactive”. The activity change, negative = inhibition ([4]; at 25.7 µM (top of the series)) was -4.01% (inactive), the max response [4, 21] was -9.35% and the max response [4, 22] was -12.9%. The outcome [5] was “inactive”, the activity, negative = inhibition [6, 23] was 2.81% (inactive) and the activity, negative = inhibition [6, 24] was -1.87% (inactive). For the same compound, the Potency [7] was “inactive”, the Potency [8] was “inactive” and the Potency [9] was “inactive”. The Potency [10] was “inactive”, the Potency [11] was “inactive” and the Potency [12] was “inactive”. The Potency [13] was “inactive”, the Potency [14] was “inactive” and the Potency [15] was “inactive”. For the same compound, the Potency [16] was “inactive”, the Potency [17] was “inactive” and the Potency [18] was “inactive”.
For CCN(CC)[C@@H](C)CN1c2ccccc2Sc2ccccc21, the Potency [1] was > 20.6 µM (inactive), the Potency [2] was > 20.6 µM (inactive) and the Potency [3] was “inactive”. The activity change, negative = inhibition ([4]; at 25.7 µM (top of the series)) was 0.633% (inactive), the max response [4, 21] was -2.62% and the max response [4, 22] was -2.65%. For the same compound, the outcome [5] was “inactive”, the Potency [19] was “inactive” and the activity, negative = inhibition [6, 24] was -12.9% (inactive). For the same compound, the Potency [9] was “inactive”, the Potency [11] was “inactive” and the Potency [13] was “inactive”. For the same compound, the Potency [14] was “inactive”, the Potency [15] was “inactive” and the Potency [17] was “inactive”.
For Cc1ccnc(N)c1, the Potency [1] was > 46 µM (inactive), the Potency [2] was > 46 µM (inactive) and the activity change, negative = inhibition ([4]; at 57.5 µM (top of the series)) was -1.11% (inactive). For the same compound, the max response [4, 21] was -7.5%, the max response [4, 22] was -8.73% and the Potency [19] was “inactive”.
For CC=C(/C(=C/C)c1ccc(O)cc1)c1ccc(O)cc1, the Potency [1] was > 20.6 µM (inactive), the Potency [2] was > 20.6 µM (inactive) and the Potency [3] was “inactive”. For the same compound, the activity change, negative = inhibition ([4]; at 25.7 µM (top of the series)) was -3.26% (inactive), the max response [4, 21] was -14.6% and the max response [4, 22] was -18.3%. The outcome [5] was “inactive”, the activity, negative = inhibition [6, 23] was -1.05% (inactive) and the activity, negative = inhibition [6, 24] was -9.06% (inactive). The Potency [7] was “inactive”, the Potency [8] was “inactive” and the Potency [9] was “inactive”. For the same compound, the Potency [10] was “inactive”, the Potency [20] was “inactive” and the Potency [11] was “inactive”. For the same compound, the Potency [12] was “inactive”, the Potency [13] was “inactive” and the Potency [14] was “inactive”. The Potency [15] was “inactive”, the Potency [16] was “inactive” and the Potency [17] was “inactive”. The Potency [18] was “inactive”.
In the case of CCOC(=O)Oc1c(OC)cc(C(=O)O[C@H]2C[C@H]3CN4CCc5c([nH]c6cc(OC)ccc56)[C@@H]4C[C@H]3[C@@H](C(=O)OC)[C@@H]2OC)cc1OC, the Potency [1] is reported as > 20.6 µM (inactive), the Potency [2] is reported as > 20.6 µM (inactive) and the Potency [3] is reported as “inactive”. For the same compound, the activity change, negative = inhibition ([4]; at 25.7 µM (top of the series)) was -4.31% (inactive), the max response [4, 21] was -12.6% and the max response [4, 22] was -12.3%. For the same compound, the outcome [5] was “inactive”, the Potency [19] was “inactive” and the Potency ([6]; parasite line A) was 4.47 µM (active). The Potency [7] was 3.16 µM (active), the Potency [8] was 3.55 µM (active) and the Potency [20] was 3.16 µM (active). For the same compound, the Potency [15] was 7.21 µM (active) and the Potency [17] was 3.55 µM (active).
For CCC(C)(C)C(=O)O[C@@H]1C[C@H](C)C=C2C=C[C@H](C)[C@@H](CC[C@H]3C[C@@H](O)CC(=O)O3)[C@H]21, the Potency [1] was > 20.6 µM (inactive), the Potency [2] was > 20.6 µM (inactive) and the Potency [3] was “inactive”. The activity change, negative = inhibition ([4]; at 25.7 µM (top of the series)) was -9.23% (inactive), the max response [4, 21] was -10.9% and the max response [4, 22] was -20.7%. For the same compound, the outcome [5] was “inactive”, the activity, negative = inhibition [6, 23] was -15.1% (inactive) and the Potency [7] was “inactive”. The Potency [8] was “inactive”, the Potency [9] was “inactive” and the Potency [10] was “inactive”. The Potency [20] was “inactive”, the Potency [11] was “inactive” and the Potency [12] was “inactive”. For the same compound, the Potency [13] was “inactive”, the Potency [14] was “inactive” and the Potency [15] was “inactive”. The Potency [16] was “inactive” and the Potency [18] was “inactive”.
In the case of COc1cccc(-c2nc(NCCc3c[nH]c4ccc(OC)cc34)c3ccccc3n2)c1, the Potency [1] is reported as > 46 µM (inactive), the Potency [2] is reported as > 46 µM (inactive) and the Potency [3] is reported as “inactive”. The activity change, negative = inhibition ([4]; at 57.5 µM (top of the series)) was 5.14% (inactive), the max response [4, 21] was -17.7% and the max response [4, 22] was -5.2%.
For CC[C@H](C(=O)[C@H](C)[C@H](O)[C@H](C)CCc1ccc(C)c(O)c1C(=O)O)[C@H]1O[C@](CC)([C@@H]2CC[C@@](O)(CC)[C@H](C)O2)C[C@H]1C, the Potency [1] was > 20.6 µM (inactive), the Potency [2] was > 20.6 µM (inactive) and the Potency [3] was “inactive”. For the same compound, the Potency [4] was 14.1 µM (active), the max response [4, 21] was -26.4% and the max response [4, 22] was -85.1%.
With CC1(C)OC2CC(=O)OC[C@@]23C1CC(=O)[C@]1(C)C3CC[C@@]2(C)C(c3ccoc3)OC(=O)C3O[C@@]321 (stereo not given in full) the activity change, negative = inhibition ([4]; at 57.5 µM (top of the series)) was 7.05% (inactive), the max response [4, 21] was 20.2% and the max response [4, 22] was 29.2%. For the same compound, the outcome [5] was “inactive”, the Potency [19] was “inactive” and the activity, negative = inhibition [6, 25] was -0.282% (inactive). For the same compound, the activity, negative = inhibition [6, 26] was 13.3% (inactive), the Potency [7] was “inactive” and the Potency [8] was “inactive”. For the same compound, the Potency [9] was “inactive”, the Potency [10] was “inactive” and the Potency [20] was “inactive”. The Potency [11] was “inactive”, the Potency [12] was “inactive” and the Potency [13] was “inactive”. For the same compound, the Potency [14] was “inactive”, the Potency [15] was “inactive” and the Potency [16] was “inactive”. For the same compound, the Potency [17] was “inactive” and the Potency [18] was “inactive”.
For COc1ccc2cc(C(C)CO)ccc2c1 (stereo not given), the activity change, negative = inhibition ([4]; at 57.5 µM (top of the series)) was 8.58% (inactive), the max response [4, 21] was 13.8% and the max response [4, 22] was 24.6%. The outcome [5] was “inactive”, the Potency [19] was “inactive” and the activity, negative = inhibition [6, 25] was 12.4% (inactive). The activity, negative = inhibition [6, 26] was 6.41% (inactive), the Potency [7] was “inactive” and the Potency [8] was “inactive”. The Potency [9] was “inactive”, the Potency [10] was “inactive” and the Potency [20] was “inactive”. The Potency [11] was “inactive”, the Potency [12] was “inactive” and the Potency [13] was “inactive”. For the same compound, the Potency [14] was “inactive”, the Potency [15] was “inactive” and the Potency [16] was “inactive”. For the same compound, the Potency [17] was “inactive” and the Potency [18] was “inactive”.
